# Measurements: ChEMBL document CHEMBL3988442, “University of Dundee, Small-Polar-MMV Screening Library” (2021)
# For some of these results: Results with a measured potency or affinity are listed apart.
# Legend:
# Set-up in all cases: scale not given: direction of the effect not stated beside the values
# [1] = target: Protein translocase subunit SecA (Escherichia coli (strain K12)) (UniProt P10408); test: Assay to Identify E. coli SecA ATPase Inhibitors; format: functional; conditions: 30 µM
# [2] = target: T1, Ubiquitin-activating enzyme e1, putative (Leishmania donovani (strain BPK282A1)) (UniProt E9BSI1); test: Leishmania donovani Ubiquitin Activating Enzyme (LdE1); format: functional; conditions: 30 µM
# T1 sequence (whole entry): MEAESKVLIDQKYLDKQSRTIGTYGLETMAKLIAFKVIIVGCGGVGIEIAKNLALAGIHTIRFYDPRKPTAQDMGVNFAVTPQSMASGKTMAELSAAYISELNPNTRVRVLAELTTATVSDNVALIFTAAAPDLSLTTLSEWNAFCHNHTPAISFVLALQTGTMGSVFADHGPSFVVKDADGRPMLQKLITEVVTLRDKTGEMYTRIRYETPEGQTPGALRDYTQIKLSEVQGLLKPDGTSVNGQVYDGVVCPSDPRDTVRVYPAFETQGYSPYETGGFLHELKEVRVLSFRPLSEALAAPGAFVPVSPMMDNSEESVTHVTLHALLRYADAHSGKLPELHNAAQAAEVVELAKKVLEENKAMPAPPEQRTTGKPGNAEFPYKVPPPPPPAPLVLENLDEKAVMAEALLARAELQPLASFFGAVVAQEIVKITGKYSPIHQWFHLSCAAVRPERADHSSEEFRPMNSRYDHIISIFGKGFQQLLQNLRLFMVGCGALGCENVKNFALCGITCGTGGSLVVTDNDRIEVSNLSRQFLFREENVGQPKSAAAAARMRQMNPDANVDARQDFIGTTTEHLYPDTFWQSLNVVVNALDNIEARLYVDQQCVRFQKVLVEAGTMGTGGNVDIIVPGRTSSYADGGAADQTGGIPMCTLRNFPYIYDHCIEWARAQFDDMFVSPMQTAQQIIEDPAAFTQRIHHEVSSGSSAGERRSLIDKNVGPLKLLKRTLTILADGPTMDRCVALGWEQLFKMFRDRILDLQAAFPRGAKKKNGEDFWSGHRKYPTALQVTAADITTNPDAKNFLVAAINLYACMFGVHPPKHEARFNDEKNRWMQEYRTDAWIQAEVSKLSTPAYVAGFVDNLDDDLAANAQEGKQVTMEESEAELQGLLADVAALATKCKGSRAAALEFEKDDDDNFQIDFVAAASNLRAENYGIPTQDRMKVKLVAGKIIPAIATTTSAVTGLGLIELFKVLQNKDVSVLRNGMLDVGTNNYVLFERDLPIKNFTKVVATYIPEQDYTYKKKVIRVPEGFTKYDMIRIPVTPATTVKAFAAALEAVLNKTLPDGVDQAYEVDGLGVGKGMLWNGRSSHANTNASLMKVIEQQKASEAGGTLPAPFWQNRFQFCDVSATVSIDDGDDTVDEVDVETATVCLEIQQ
# [3] = target: AMP-activated protein kinase, AMPK (Homo sapiens) (UniProt P54646+O43741+P54619+Q9UGJ0+Q9Y478+Q13131+Q9UGI9); test: AMP-dependent Kinase enzyme assay. An in vitro enzyme assay that detects ADP turnover that is directly proportional to AMPK activity. This uses naive AMPK that is activated during the assay with MK-8722; format: functional; conditions: 30 µM
# [4] = target: Sialic acid-binding Ig-like lectin 9 (Homo sapiens) (UniProt Q9Y336); test: Hs-Siglec9 ALPHAscreen SOP 20170721; conditions: 10 µM
# Trypanosoma cruzi = test: Trypanosoma cruzi phosphomannomutase and mannose-1-phosphate guanylyltransferase assay; format: functional; conditions: 10 µM
# [5] = target: T2, Arginase-2, mitochondrial (Homo sapiens) (UniProt P78540); test: in vitro enzyme assay to detect the production of urea directly proportional to the activity of Arginase II; format: functional; conditions: 33.3 µM; further: in the data most compounds retested in dose-response had high values
# T2 sequence (whole entry): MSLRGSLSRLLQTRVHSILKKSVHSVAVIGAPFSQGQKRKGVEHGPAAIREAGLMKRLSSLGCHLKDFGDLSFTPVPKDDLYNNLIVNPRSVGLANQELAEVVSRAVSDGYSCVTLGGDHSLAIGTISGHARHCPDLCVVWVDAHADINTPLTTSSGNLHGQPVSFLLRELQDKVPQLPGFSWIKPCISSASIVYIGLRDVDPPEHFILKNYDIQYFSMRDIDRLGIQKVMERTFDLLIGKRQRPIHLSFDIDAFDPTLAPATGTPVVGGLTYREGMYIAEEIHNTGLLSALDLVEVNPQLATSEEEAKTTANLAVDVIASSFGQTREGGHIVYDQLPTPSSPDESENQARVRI
# [6] = target: T3, Proteasome subunit beta (Trypanosoma cruzi) (UniProt O96673); test: Trypanosoma cruzi proteasome chymotrypsin-like activity (TcProtChymo) assay.; further: in the data most compounds retested in dose-response had high values; format: functional; conditions: 9.37 µM
# T3 sequence (whole entry): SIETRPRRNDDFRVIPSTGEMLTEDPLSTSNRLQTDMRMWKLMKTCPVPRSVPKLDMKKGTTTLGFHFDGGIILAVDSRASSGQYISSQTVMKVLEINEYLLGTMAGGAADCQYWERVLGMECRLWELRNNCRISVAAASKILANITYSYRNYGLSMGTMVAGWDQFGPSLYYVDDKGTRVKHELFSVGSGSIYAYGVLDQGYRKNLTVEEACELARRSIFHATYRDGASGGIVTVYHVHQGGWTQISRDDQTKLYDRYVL
# Homo sapiens = species: Homo sapiens; test: To identify inhibition of the IFN signalling (Jak-Stat) pathway via expression of an eGFP reporter gene under the control of an IFN-stimulated response element (ISRE) containing MxA promoter.; format: functional; conditions: 30 µM
# [7] = target: T4, Tyrosyl-tRNA synthetase, putative (Trypanosoma cruzi (strain CL Brener)) (UniProt Q4DSP6); test: Trypanosoma cruzi tyrosyl tRNA synthetase (TcYRS) _High Tyrosine SOP; format: functional; conditions: 30 µM; further: in the data most compounds retested in dose-response had high values
# T4 sequence (whole entry): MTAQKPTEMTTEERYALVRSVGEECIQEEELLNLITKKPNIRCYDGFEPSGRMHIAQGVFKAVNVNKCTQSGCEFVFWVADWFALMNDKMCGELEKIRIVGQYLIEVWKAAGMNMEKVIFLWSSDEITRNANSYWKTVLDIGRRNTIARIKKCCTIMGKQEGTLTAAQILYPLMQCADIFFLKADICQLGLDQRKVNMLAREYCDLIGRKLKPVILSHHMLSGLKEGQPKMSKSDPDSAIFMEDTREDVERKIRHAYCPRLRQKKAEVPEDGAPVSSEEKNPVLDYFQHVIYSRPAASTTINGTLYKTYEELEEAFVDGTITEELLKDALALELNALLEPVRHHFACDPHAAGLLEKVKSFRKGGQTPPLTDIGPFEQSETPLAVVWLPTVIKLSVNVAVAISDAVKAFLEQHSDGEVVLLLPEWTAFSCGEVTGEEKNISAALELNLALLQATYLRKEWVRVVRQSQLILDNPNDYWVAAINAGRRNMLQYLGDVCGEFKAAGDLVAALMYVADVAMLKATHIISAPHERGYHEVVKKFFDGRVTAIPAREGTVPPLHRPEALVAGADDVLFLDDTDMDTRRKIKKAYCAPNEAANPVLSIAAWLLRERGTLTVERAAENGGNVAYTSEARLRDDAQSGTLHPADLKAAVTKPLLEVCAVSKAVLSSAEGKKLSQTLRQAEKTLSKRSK
# [8] = target: T4, Tyrosyl-tRNA synthetase, putative (Trypanosoma cruzi (strain CL Brener)); test: Trypanosoma cruzi tyrosyl tRNA synthetase (TcYRS) SOP; format: functional; conditions: 30 µM
# [9] = target: Chromo domain-containing protein 1 (Saccharomyces cerevisiae (strain ATCC 204508 / S288c) (Baker's yeast)) (UniProt P32657); test: ScCHD-1 Enzyme Inhibition Assay; format: functional; conditions: 30 µM; further: in the data most compounds retested in dose-response had high values
# Chain of Chromo domain-containing protein 1 (Saccharomyces cerevisiae (strain ATCC 204508 / S288c) (Baker's yeast)) (P32657 whole entry, the tested form may be a part): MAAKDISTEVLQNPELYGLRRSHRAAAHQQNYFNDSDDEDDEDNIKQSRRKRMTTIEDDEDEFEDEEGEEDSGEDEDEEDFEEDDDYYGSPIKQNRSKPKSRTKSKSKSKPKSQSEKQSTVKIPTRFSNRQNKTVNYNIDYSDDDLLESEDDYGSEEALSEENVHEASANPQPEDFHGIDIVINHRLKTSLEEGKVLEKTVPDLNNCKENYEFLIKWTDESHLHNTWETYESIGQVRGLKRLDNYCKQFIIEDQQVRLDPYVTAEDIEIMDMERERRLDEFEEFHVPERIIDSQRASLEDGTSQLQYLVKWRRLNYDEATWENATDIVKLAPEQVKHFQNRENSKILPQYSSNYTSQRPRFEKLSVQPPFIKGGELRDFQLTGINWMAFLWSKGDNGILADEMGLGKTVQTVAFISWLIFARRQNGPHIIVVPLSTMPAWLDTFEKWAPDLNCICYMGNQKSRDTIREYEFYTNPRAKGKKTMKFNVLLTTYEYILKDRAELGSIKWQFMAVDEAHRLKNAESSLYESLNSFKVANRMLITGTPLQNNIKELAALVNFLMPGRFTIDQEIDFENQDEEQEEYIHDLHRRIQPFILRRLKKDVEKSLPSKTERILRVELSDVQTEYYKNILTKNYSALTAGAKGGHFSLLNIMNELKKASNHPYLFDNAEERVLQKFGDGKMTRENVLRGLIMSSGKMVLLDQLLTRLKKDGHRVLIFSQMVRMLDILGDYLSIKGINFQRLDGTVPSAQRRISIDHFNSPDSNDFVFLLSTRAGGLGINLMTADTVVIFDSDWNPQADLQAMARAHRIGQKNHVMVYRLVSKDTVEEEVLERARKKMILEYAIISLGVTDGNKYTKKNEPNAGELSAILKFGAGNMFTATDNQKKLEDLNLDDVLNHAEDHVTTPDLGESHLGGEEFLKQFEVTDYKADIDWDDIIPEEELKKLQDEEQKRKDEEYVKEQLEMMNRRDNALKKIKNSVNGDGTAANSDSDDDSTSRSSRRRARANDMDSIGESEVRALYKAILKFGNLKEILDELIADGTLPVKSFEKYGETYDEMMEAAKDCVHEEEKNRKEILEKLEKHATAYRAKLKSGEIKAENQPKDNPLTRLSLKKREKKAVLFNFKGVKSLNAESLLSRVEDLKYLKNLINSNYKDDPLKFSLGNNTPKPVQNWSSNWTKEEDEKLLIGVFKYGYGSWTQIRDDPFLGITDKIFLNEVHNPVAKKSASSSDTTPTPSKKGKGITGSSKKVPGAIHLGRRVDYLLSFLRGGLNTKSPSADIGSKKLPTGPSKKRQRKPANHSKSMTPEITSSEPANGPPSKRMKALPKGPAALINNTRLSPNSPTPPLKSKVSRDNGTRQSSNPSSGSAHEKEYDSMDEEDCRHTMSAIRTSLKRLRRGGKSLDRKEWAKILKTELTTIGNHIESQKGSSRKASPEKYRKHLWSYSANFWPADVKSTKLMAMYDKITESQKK
# Chain of Sialic acid-binding Ig-like lectin 9 (Homo sapiens) (Q9Y336 whole entry): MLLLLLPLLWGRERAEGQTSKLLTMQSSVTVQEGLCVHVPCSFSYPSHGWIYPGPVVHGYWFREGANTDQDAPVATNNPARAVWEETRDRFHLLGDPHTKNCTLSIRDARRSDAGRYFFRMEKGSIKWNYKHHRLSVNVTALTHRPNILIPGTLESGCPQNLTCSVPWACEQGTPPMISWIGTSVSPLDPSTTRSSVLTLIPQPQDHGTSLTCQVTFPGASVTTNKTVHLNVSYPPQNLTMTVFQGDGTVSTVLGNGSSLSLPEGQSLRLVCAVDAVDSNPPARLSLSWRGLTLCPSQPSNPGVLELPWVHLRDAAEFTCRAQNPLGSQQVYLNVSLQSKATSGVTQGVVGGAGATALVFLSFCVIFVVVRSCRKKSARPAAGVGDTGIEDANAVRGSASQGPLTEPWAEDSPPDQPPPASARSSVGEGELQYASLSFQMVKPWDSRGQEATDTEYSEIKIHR
# Chain of Protein translocase subunit SecA (Escherichia coli (strain K12)) (P10408 whole entry): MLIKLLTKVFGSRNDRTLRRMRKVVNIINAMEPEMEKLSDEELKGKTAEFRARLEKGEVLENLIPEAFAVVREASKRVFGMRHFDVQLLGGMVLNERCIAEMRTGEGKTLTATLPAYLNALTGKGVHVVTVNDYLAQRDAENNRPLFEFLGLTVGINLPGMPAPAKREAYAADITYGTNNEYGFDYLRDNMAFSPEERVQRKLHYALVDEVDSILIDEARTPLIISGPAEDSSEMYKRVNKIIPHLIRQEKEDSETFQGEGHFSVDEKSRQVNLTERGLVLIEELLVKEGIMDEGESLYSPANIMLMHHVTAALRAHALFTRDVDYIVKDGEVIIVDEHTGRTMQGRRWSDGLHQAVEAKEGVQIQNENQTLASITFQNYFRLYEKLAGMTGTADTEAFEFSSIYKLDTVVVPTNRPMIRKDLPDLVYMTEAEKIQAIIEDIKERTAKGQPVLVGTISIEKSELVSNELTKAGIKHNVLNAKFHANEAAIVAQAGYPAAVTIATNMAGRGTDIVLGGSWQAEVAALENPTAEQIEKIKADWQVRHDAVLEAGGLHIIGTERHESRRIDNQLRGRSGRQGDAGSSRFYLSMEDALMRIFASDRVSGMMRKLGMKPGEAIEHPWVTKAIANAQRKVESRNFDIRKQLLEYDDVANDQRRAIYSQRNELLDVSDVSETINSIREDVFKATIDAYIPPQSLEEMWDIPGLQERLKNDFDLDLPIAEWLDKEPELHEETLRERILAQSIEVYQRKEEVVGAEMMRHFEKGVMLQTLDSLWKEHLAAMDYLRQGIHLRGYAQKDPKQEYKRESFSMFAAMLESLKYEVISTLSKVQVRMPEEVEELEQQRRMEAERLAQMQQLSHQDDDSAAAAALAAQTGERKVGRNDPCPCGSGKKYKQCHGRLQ
Compound,Percent Effect [1],Percent Effect [2],Percent Effect [3],Percent Effect [4],Percent Effect (Trypanosoma cruzi),Percent Effect [5],Percent Effect [6],Percent Effect (Homo sapiens),Percent Effect [7],Percent Effect [8],Percent Effect [9]
O=C1NC(c2ccccc2)=N[C@@]12CC[C@@H]1CN(CC3CCOCC3)C[C@@H]12,-1.53%,0%,5.75%,-1.86%,-1.54%,-48.6%,0.684%,-0.209%,-27.1%,-5%,-1.93%
CCN1CC(C(=O)NCc2ccccc2-n2cccn2)CC1=O (stereo not given),-2.49%,13%,0.208%,2.02%,2.45%,-1.05%,15%,11%,5.71%,23.5%,-8.96%
Cc1noc(C)c1CNC(=O)N1CCC(CO)CC1,-1.26%,13.7%,-4.05%,6.04%,2.18%,-1.2%,7.62%,23.9%,7.29%,16.1%,-0.505%
CSc1ccc(NS(=O)(=O)c2cnn(C)c2)cn1,-5.12%,8.22%,-0.942%,42.3%,3.57%,-4.39%,0.0856%,-19.3%,4.17%,13.6%,-2.22%
COc1ccc(C2CCCCCN2S(=O)(=O)N(C)C)cc1 (stereo not given),-0.837%,12.5%,-11.6%,10.4%,-0.291%,18.1%,12.5%,6.25%,2.1%,5.13%,-3.74%
O=C(c1cccs1)N1CCC(n2nc(-c3ccco3)ccc2=O)CC1,-6.35%,12.2%,7.9%,14%,-1.19%,-5.8%,12.9%,0.605%,9.68%,16.9%,-26.4%
CCc1ncc(CN(C)C(=O)Nc2cccnc2N2CCCC2)s1,-6.28%,13.2%,-27.9%,8.15%,7.38%,1.8%,10.4%,-11.4%,5.42%,13.6%,-1.2%
COCCOc1ccccc1C(=O)N1CCCCC1c1nccs1 (stereo not given),-5.08%,5.41%,-31.5%,16.3%,7.45%,-2.81%,2.52%,-0.874%,4.43%,11.1%,-14.3%
CC(O)CN1CCN(C(=O)CN(C)c2cnccn2)CC1 (stereo not given),3.16%,5.41%,-4.8%,6.58%,-2.12%,-70%,16.6%,5.3%,3.7%,4.88%,-5.99%
CCc1nnc2n1CCN(C(=O)c1ccc(C(F)(F)F)nc1C)C2,-6.11%,20.2%,-4.83%,14.3%,5.95%,-6.08%,9.09%,-2.36%,2.46%,16.5%,-8.19%
O=C(Nc1cnn(CCN2CCOCC2)c1)c1cc(F)ccc1F,-1.54%,7.89%,-3.4%,20.5%,-1.32%,1.53%,-3.17%,-12.4%,4.41%,9.76%,3.02%
CC(C)COCC(NC(=O)c1cc[nH]n1)c1ccco1 (stereo not given),-5.65%,24.3%,-9.5%,15.5%,1.79%,-13.6%,5.59%,19.5%,4.43%,18.5%,-12.3%
COc1ccc(CN(C)C(=O)CCC(=O)c2cccs2)c(OC)c1OC,-2.26%,-2.74%,-1.79%,9.32%,2.78%,-6.39%,10.7%,18.4%,9.38%,21%,2.3%
COc1cc(CNc2cnn(C)c2)cc2c1OCCO2,-3.52%,-13.2%,-22.5%,3.9%,1.5%,-1.15%,4.68%,-1.15%,-13.2%,-14.6%,-4.73%
CC(C)c1nccn1C1CCCN(C(=O)c2ccnc(N(C)C)c2)C1 (stereo not given),-2.97%,-7.79%,-1.67%,-1.25%,0.0979%,1.47%,10.6%,18.4%,1.91%,-11.8%,-18.1%
O=C(c1ccccn1)N1CCc2c(nc(N3CCCC3)[nH]c2=O)C1,-7.12%,12.2%,0.895%,26.1%,0.198%,-3.48%,7.64%,10.1%,3.23%,11.7%,-17.3%
CCn1nnc2cc(C(=O)N3CCCC3Cn3cc(C)cn3)ccc21 (stereo not given),-1.32%,-5.06%,-2.65%,3.15%,3.31%,2.28%,0.737%,9.94%,0.493%,1.27%,0.343%
c1cc(-c2cnccn2)cc(-c2ccn(CCN3CCCC3)n2)c1,-2.8%,-21.6%,3.09%,2.06%,-1.54%,-10.9%,6.9%,0.332%,14.3%,7.32%,-0.216%
C[C@@H]1CN(C(=O)c2ccc(C#N)nc2)C[C@@]1(O)C1CC1,-4.79%,13.5%,-4.57%,30.4%,9.65%,-1.91%,5%,1.76%,2.65%,14.6%,-12.3%
O=C(CN1CCCCC1Cn1cncn1)NCCc1ccc(F)cc1 (stereo not given),-0.868%,15.2%,-4.02%,-10.5%,-6.89%,-2.28%,8.27%,37.4%,8.37%,11.4%,-9.46%
